Assay results published in publication PMC3218832.

Columns and labels:
Assay in all cases: protein binding microarray; high values mean tight binding
Conditions in all cases: dsDNA, one strand shown
RELARELA (p65 homodimer) = RELARELA (p65 homodimer) (Homo sapiens, UniProt Q04206 1-307)
p50p50 homodimer = p50p50 homodimer (Homo sapiens, UniProt P19838 7-356)
p52p52 homodimer = biological target: T1, p52p52 homodimer (Homo sapiens, UniProt Q00653 4-332)
T1 sequence: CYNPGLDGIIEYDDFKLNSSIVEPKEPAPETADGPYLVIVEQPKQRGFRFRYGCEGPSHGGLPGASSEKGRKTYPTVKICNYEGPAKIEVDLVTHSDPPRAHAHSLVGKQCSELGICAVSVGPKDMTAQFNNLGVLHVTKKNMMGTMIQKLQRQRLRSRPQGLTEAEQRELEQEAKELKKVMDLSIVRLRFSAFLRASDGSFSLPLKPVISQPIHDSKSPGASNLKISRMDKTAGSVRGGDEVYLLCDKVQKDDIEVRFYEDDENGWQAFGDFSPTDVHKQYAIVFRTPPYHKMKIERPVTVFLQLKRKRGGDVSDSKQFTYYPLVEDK

[1] = biological target: RELA (p65) subunit of heterodimer;p50 subunit (Homo sapiens;Homo sapiens, UniProt Q04206;P19838 1-307;7-356)
[2] = biological target: RELA (p65) subunit of heterodimer;p52 subunit (Homo sapiens;Homo sapiens, UniProt Q04206;Q00653 1-307;4-332)
RELB subunit;p50 subunit = RELB subunit;p50 subunit (Homo sapiens;Homo sapiens, UniProt Q01201;P19838 120-401;7-356)
RELB subunit;p52 subunit = biological target: T2, RELB subunit;p52 subunit (Homo sapiens;Homo sapiens, UniProt Q01201;Q00653 120-401;4-332)
T2 sequence 1: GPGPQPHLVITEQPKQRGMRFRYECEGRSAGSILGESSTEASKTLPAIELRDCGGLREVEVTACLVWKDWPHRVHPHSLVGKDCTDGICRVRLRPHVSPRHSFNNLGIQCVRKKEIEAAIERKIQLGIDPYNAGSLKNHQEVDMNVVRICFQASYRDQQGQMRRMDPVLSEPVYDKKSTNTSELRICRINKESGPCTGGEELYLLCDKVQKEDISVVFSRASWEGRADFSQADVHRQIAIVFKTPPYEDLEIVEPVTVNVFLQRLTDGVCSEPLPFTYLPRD
T2 sequence 2: T1 sequence

[3] = biological target: C-Rel subunit;p50 subunit (Homo sapiens;Homo sapiens, UniProt Q04864;P19838 1-285;7-356)
[4] = biological target: T3, C-Rel subunit;p52 subunit (Homo sapiens;Homo sapiens, UniProt Q04864;Q00653 1-285;4-332)
T3 sequence 1: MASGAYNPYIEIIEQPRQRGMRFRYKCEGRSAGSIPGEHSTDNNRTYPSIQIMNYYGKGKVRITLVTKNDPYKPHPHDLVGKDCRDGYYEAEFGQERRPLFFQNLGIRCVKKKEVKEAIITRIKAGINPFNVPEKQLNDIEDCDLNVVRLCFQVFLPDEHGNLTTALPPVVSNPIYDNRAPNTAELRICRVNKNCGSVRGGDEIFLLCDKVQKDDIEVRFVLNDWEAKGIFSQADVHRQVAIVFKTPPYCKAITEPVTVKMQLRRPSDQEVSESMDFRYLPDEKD
T3 sequence 2: T1 sequence

p50p50 homodimer, sequence (P19838 7-356): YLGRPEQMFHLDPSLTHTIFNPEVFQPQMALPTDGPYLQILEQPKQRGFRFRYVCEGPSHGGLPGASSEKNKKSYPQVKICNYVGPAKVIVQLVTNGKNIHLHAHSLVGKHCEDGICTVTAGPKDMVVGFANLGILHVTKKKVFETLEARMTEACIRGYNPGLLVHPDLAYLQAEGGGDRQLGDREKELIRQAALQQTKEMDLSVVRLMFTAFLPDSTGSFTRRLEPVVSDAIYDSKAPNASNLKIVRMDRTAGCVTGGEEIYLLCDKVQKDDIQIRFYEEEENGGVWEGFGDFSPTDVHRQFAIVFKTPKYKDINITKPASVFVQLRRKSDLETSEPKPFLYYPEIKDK
RELARELA (p65 homodimer), sequence (Q04206 1-307): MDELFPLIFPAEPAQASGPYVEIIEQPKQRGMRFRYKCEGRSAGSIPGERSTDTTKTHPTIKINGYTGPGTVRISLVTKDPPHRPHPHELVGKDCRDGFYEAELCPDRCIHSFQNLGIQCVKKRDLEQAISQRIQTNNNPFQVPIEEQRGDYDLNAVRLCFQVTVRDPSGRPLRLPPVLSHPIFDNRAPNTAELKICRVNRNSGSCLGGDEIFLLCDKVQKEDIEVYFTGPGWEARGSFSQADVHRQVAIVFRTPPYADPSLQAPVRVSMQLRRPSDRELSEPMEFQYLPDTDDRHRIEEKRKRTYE
RELA (p65) subunit of heterodimer;p50 subunit, sequence (Q04206 1-307, chain 1 of 2): as the sequence (Q04206 1-307) above
RELA (p65) subunit of heterodimer;p50 subunit, sequence (P19838 7-356, chain 2 of 2): as the sequence (P19838 7-356) above

Row | Sequence | binding signal (RELARELA (p65 homodimer)) [z-score] | binding signal (p50p50 homodimer) [z-score] | binding signal (p52p52 homodimer) [z-score] | binding signal [1] [z-score] | binding signal [2] [z-score] | binding signal (RELB subunit;p50 subunit) [z-score] | binding signal (RELB subunit;p52 subunit) [z-score] | binding signal [3] [z-score] | binding signal [4] [z-score]
1 | GGAGTCCTCCC | -0.114 | -0.916 | -0.266 | -0.571 | -0.463 | -0.55 | -0.535 | -0.207 | -0.576
2 | GGAGGGATCCT | -0.405 | -1.1 | -0.254 | -0.619 | -0.58 | -0.707 | -0.517 | -1.01 | -0.454
3 | CAGTGTTTCCT | 0.51 | -0.616 | -0.52 | -0.47 | -0.473 | -0.831 | -0.677 | -0.349 | -0.285
4 | CGATGGATCCT | -0.596 | -1.5 | -0.616 | -1.04 | -1 | -1.33 | -1.12 | -1.59 | -1.01
5 | AGGTTTGTCCC | 1.29 | 0.56 | 0.82 | 0.878 | 0.918 | 0.602 | 0.621 | 0.937 | 0.735
6 | CGGTTATCCCT | 0.134 | 0.215 | 0.38 | 0.0537 | 0.272 | 0.229 | 0.321 | 0.223 | 0.381
7 | CAAAGGGTCCC | -0.377 | -0.186 | -0.0557 | -0.357 | -0.288 | 0.0439 | -0.0611 | -0.397 | -0.359
8 | CAGAAGTCCCT | 0.471 | 1.51 | 1.62 | 1.88 | 1.35 | 2.02 | 1.86 | 1.39 | 0.987
9 | AGGTACGCCCC | -0.0324 | 0.221 | 0.402 | 0.321 | 0.526 | 0.233 | 0.441 | 0.444 | 0.674
10 | CAAAACACCCC | 0.0833 | 0.707 | 0.313 | 0.534 | 0.701 | 0.488 | 1.03 | 0.611 | 0.701
11 | GAGTGACTCCC | -0.623 | -0.849 | -0.413 | -0.796 | -0.812 | -0.601 | -0.827 | -0.837 | -0.832
12 | CGATGTCTCCT | -0.49 | -1.36 | -0.736 | -0.843 | -0.849 | -1.04 | -0.858 | -1.52 | -0.895
13 | AGAAGCTCCCT | -0.425 | 0.158 | -0.322 | -0.103 | -0.284 | -0.0298 | -0.239 | -0.54 | -0.52
14 | CGAGTTCTCCC | 0.00528 | 0.1 | -0.0592 | 0.0957 | -0.132 | 0.367 | 0.182 | -0.0444 | -0.16
15 | GAAGATGCCCC | 0.0529 | 0.407 | 0.0127 | 0.599 | 0.186 | 0.421 | 0.376 | 0.679 | 0.228
